In ChEMBL document CHEMBL1961873, “Compounds: GSK PKIS; Assays: Nanosyn kinase panel” (2012) one finds inhibition data, which are given here for eleven compounds.
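Also: reported value is the mean percent inhibition of EPHB4.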

This test has as its target T1, Ephrin type-B receptor 4 (Homo sapiens) (UniProt P54760).
T1 sequence (whole entry): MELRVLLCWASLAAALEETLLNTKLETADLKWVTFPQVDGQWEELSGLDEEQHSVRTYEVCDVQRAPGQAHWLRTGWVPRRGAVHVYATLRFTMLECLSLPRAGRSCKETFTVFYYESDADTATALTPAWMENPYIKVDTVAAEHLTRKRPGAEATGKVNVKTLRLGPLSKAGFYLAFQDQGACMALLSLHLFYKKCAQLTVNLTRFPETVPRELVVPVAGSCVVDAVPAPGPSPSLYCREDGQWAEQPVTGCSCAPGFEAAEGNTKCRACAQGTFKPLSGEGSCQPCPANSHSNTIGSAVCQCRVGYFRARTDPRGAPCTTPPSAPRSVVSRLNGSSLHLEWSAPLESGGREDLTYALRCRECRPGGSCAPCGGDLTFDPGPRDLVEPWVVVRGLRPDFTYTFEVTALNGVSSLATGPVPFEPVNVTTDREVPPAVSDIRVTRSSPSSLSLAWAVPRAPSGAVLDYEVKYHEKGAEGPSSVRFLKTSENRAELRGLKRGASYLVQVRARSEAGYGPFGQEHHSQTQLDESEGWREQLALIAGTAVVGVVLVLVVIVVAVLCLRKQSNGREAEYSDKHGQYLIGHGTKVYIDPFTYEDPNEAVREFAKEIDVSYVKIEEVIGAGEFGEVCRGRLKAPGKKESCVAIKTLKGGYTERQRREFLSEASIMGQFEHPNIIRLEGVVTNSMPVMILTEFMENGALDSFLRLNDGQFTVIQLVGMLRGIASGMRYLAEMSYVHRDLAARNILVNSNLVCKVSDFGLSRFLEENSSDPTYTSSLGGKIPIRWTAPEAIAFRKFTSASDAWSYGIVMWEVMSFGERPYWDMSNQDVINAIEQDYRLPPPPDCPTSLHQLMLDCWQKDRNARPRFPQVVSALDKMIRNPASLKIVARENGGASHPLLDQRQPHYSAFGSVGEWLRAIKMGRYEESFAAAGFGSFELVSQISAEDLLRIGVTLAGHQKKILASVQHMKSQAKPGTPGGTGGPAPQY
The note with it: at 1 µM.
As a reminder, the inhibition is the change of the read-out against control, counted positive when it falls. Read a high inhibition as strong suppression. Turning to `CCS(=O)(=O)c1ccc(OC)c(Nc2nccc(N(C)c3ccc4c(C)n[nH]c4c3)n2)c1`, the inhibition was 65.8%.
For the compound `COC(=O)Nc1nc2cc(Oc3ccc(NC(=O)Nc4cccc(Br)c4)cc3)ccc2[nH]1`, the inhibition is 26%.
As to `CC(C)c1ccc(Nc2nccc(-c3cnn4ncccc34)n2)cc1`, the inhibition amounted to 2.76%.
`NS(=O)(=O)c1ccc(N/N=C2\C(=O)Nc3ccc(Cl)cc32)cc1` yielded an inhibition of 2.86%.
Then `COc1cccc(-n2ncc3c(N/N=C/c4ccc(C)cc4)ncnc32)c1`, with 3.21%; and `CCn1c(-c2nonc2N)nc2ccc(F)cc21`, with 1.12%.
Then `COc1cc2ncnc(Nc3ccc4c(cnn4Cc4ccccc4)c3)c2cc1OC`, with 2.63%; and `Nc1nccc(C#Cc2cncnc2Nc2ccc(OCc3cccc(F)c3)c(Cl)c2)n1`, with 2.68%.
Regarding `Cc1cc(-c2ccccn2)cc(C)c1/C=C/c1cncc(-c2nn[nH]n2)c1`, the inhibition was determined as 4.98%.
For `CS(=O)(=O)Nc1cccc(-c2ccc3c(NC(=O)C4CC4)n[nH]c3c2)c1`, the inhibition was 0.5%.
In the case of `O=C1Nc2ccc(-c3cccnc3)cc2C1=Cc1cc(Br)c(O)c(Br)c1`, the inhibition was found to be 3.11%.
